Among all 48,000 compounds or so, about 13,000 (27%) showed an effect of 50% or more. Some of the results follow.
system: Wolbachia pipientis; test: Anti-Wolbachia Cell-Based Screen; assay type: functional; design: scale not given: in the data most compounds retested in dose-response had high values; conditions: 5 µM

Row | Structure (SMILES) | Percent Effect [%]
1 | Cc1n[nH]c(C)c1NC(=O)C1CCCN(C(=O)NCC(C)C)C1 (stereo not given) | 113.5
2 | Cc1ccc(CNC(=O)c2cc(CN3CCC(O)CC3)on2)s1 | -1.351
3 | Cn1c(Cn2ccnc2)nnc1C1CCN(Cc2cccnc2N)CC1 | -5.827
4 | Cc1ccc(CN2CCCn3c(nc(Cn4cncn4)cc3=O)C2)s1 | -3.936
5 | CCCc1nnc(C(=O)N(C)Cc2cnc3ccccn23)o1 | -16.11
6 | CC(C)CC(=O)N1CCN(C(=O)N(C)C)CC2(CC(=O)N(C)C2)C1 (stereo not given) | -13.83
7 | Cl.Cn1nc(C2CCCN(Cc3cccc(F)c3)C2)c2nccnc21 (stereo not given) | 5.539
8 | CCc1nc(C2CCCN2CC(=O)Nc2c(C)n[nH]c2C)no1 (stereo not given) | 6.679
9 | Cc1ccccc1C(N)c1ccncc1.Cl (stereo not given) | 102.8
10 | Cc1ccc(CN2CCc3ncc(CNC(=O)C4CCC4)n3CC2)o1.O=C(O)C(F)(F)F | 89.47
11 | CCOCCN1CCN(Cc2nnc(-c3occc3C)o2)CC1CC (stereo not given) | 4.766
12 | Cc1ncsc1C(=O)OCCN1CCCc2ccccc21 | 101.6
13 | CC(CNC(=O)c1nc(N2CCOCC2)ncc1Cl)c1ccccc1 (stereo not given) | -18.26
14 | CCOc1ccccc1CNC(=O)N(CC)C(C)c1cccnc1 (stereo not given) | 2.92
15 | O=C(c1ccc(O)c(Cl)c1)N1CCC(c2n[nH]c(C3CC3)n2)CC1 | 7.915
16 | Cc1ccc(CS(=O)(=O)NCc2ccco2)cc1 | 3.7
17 | CN(Cc1ccc(N2CCCCC2)cc1)Cc1noc(C(C)(C)C)n1 | 16.16
18 | O=C(c1ccsc1)N1C[C@@H]2CCN(C(=O)c3cscn3)[C@@H]2C1 | 98.94
19 | CC(C)NC(=O)c1ccc2nnc(C3CCN(C(=O)NC(C)C)C3)n2c1 (stereo not given) | 5.911
20 | CN(CCCc1cnn(C)c1)C(=O)C1CCOC1 (stereo not given) | -24.42
21 | CN(C)C(C(=O)NCC1(Cn2cccn2)CC1)c1ccc(F)cc1 (stereo not given) | -7.743
22 | Cn1cc(CNc2ccc(CCN3CCC(C(N)=O)CC3)cc2)cn1 | -15.36
23 | O=C(CCCNC(=O)C1CC1)Nc1cnn(-c2ccccc2Cl)c1 | 2.837
24 | CC1CCN(C(=O)[C@H]2CC[C@@H]3[C@@H](CCN3Cc3nccs3)O2)CC1.O=C(O)C(F)(F)F | 83.2

Row | Structure (SMILES) | Percent Effect [%]
25 | COc1ccc(CN2CCC3(CCN(c4cccnc4)C3=O)C2)cc1.O=C(O)C(F)(F)F.O=C(O)C(F)(F)F (stereo not given) | -2.008
26 | Cc1noc(-c2ccc(N(C)Cc3cccnc3)nc2)n1 | -25.91
27 | CC(=O)N1CCCCC1c1cc(CO)[nH]n1 (stereo not given) | -3.311
28 | Cc1cccnc1NCCNc1cc(C(C)C)nc2ccnn12 | 101.8
29 | COCC1CCCN(C(=O)c2cc(Cn3ccc4ccccc43)[nH]n2)C1 (stereo not given) | -4.391
30 | Cc1nccn1-c1ccc(=O)n(CCNC(=O)c2c(F)cccc2Cl)n1 | 122.2
31 | CCSc1ncc(Cl)c(C(=O)NC(CCSC)C(=O)O)n1 (stereo not given) | 88.5
32 | COc1ccc(OCC(=O)NC(C)c2ccccc2)c(C(=O)O)c1 (stereo not given) | -7.994
33 | COc1ccc2c(c1)CCCN2C(=O)CNCC1CN(C)CCO1 (stereo not given) | 15.31
34 | Nc1nc(SCc2ccc3c(c2)OCO3)ns1 | 92.69
35 | CCN(c1ccc(C(=O)N2CCC(C)CC2)cc1)S(=O)(=O)CC | 137.9
36 | COCCN(Cc1ccc(F)cc1Cl)C(=O)c1cc(C)no1 | 3.523
37 | O=C(O)C(F)(F)F.O=C(c1cocn1)N1C[C@@H]2CN(CC3CC3)CCO[C@@H]2C1 | 1.689
38 | CCCN(C)C(=O)c1cc(S(=O)(=O)NCC)ccc1C | -9.376
39 | CCN(CC)CC(=O)N1CCN(CCCc2ccncc2)CC1 | 2.413
40 | CC(C)(C)c1nnc(CN2CCOC(Cn3cccn3)C2)o1 (stereo not given) | -7.281
41 | CC(=O)c1c(C)cc(C)c(Cn2ccnc2S(C)(=O)=O)c1C | -6.43
42 | Cc1nccn1CCC(=O)N1CCCN(c2ccccc2)CC1 | 21.45
43 | COc1ccc(-c2nnc([C@H]3CCN(CC(C)(C)C)C3)o2)cc1 | 4.195
44 | CS(=O)(=O)Nc1ccc([C@H]2OCC(=O)N[C@@H]2CO)cc1 | -3.066
45 | O=C1O[C@@H]2CN(Cc3cc4ccccc4s3)C[C@@H]2N1Cc1ccccn1 | 7.899
46 | CCNC(=O)CNC(=O)c1ccn(S(=O)(=O)c2ccc(C)cc2)c1 | 0.9489
47 | COCC(=O)N1CCC(c2nccnc2Oc2cccnc2C)CC1 | 0.288
48 | CC(C)c1cccc(-n2cc(O)c(C(N)=O)n2)c1 | -1.55

Row | Structure (SMILES) | Percent Effect [%]
49 | COCCN1CC(Nc2nc(C(C)C)nc3c2cnn3C)CC1=O (stereo not given) | 0.2406
50 | Cc1nnc(C(C)N2CCN(Cc3ccc(C(F)(F)F)cc3)CC2)o1 (stereo not given) | 124.3
51 | CC(C)Oc1cccc(CN(C)C(=O)Cc2ccon2)c1 | 7.051
52 | COc1cccc(COCC(=O)N2CCCC(n3ccnc3C)C2)c1 (stereo not given) | -4.06
53 | CC(NC(=O)NC1CCN(CC2CCCC2)CC1)c1nccs1 (stereo not given) | -2.566
54 | CN(Cc1cccc(O)c1)C(=O)c1ccc(CCC(C)(C)O)cc1 | -13.77
55 | Cc1cc(F)ccc1CN1CCC(O)(CN2CCCCC2)C1 (stereo not given) | -5.371
56 | COCC1COCCC12CCN(S(=O)(=O)c1cccnc1)CC2.O=C(O)C(F)(F)F (stereo not given) | 117.9
57 | CCN1CCOC(CNCc2cccc(OCc3ccccn3)c2)C1 (stereo not given) | 99.3
58 | CCc1noc(CN2CCN(Cc3cccs3)CC2)n1 | 91.28
59 | Cc1cc(C[C@@H]2COC[C@@H]2NC(=O)CN2CCc3ccccc3C2)on1 | -17.37
60 | Cn1nnc2c1C(COCc1ccccn1)CN(C(=O)c1cccs1)C2.O=C(O)C(F)(F)F (stereo not given) | -3.747
61 | Oc1nc(N2CCOCC2)nc2c1CCN(Cc1ccc(F)cc1)CC2 | 116.9
62 | CC(=O)N1CCN(Cc2ccc(C)o2)CC2(CC(=O)N(C)C2)C1.O=C(O)C(F)(F)F (stereo not given) | 88.46
63 | CN(Cc1ccc(C(=O)NCC2COCCO2)c(=O)[nH]1)CC(C)(C)C (stereo not given) | -4.558
64 | N[C@@H]1CC[C@H](C(=O)NCc2ccc3nonc3c2)C1 | -14.66
65 | COc1cccc(OC)c1C(=O)N1CCN(c2ccccc2F)CC1 | -1.098
66 | COCCN(C)C(=O)c1nc2c(s1)CCCN2c1ncccn1 | -1.851
67 | Cc1cc(CNc2ccc3nc(C4CC4)sc3c2)no1 | -18.62
68 | Cc1oc(C(=O)O)cc1S(=O)(=O)Nc1cccc(-c2nccs2)c1 | 2.887
69 | O=C(COC1CCCCC1)Nc1ccn(Cc2ccccn2)n1 | -1.457
70 | Cc1nc(CN2CCCC(Nc3ncnc4ccsc34)C2)no1 (stereo not given) | 36.74
71 | O=C(O)C(F)(F)F.O=C(O)C(F)(F)F.c1cncc(COCc2n[nH]c3c2CN(Cc2ccco2)C3)c1 | 1.979
72 | Cc1cc(C)nc(Nc2cc(C3CCCN(C)C3)nc(C)n2)n1.O=CO (stereo not given) | -14.01

Row | Structure (SMILES) | Percent Effect [%]
73 | COc1c(CNC2CCCOc3ccccc32)c(C)nn1C (stereo not given) | -2.484
74 | COCCCN(C(=O)c1ccc(-n2ccnc2)cc1)C1CCN(C)CC1 | -6.688
75 | CCNC(=O)N1C[C@@H]2OCC(=O)N(CC3CCCCC3)[C@@H]2C1 | -5.369
76 | CC(C)c1nccn1C1CCCN(C(=O)c2cn3cccnc3n2)C1 (stereo not given) | 106.5
77 | Cc1nn(C)c(C)c1OCC(=O)NCC(O)c1ccccc1F (stereo not given) | -4.984
78 | CCC(NC(=O)c1cc(CC(C)C)nn1C)c1ccnn1C (stereo not given) | 9.016
79 | Nc1cc2c(nn1)CCN(C(=O)c1ccc(Oc3cccnc3)cc1)C2 | 5.491
80 | COc1cc2c(cc1OC)CN(C(=O)NCC1CCCO1)CC2 (stereo not given) | 106.4
81 | Cc1nc(COCC2CN(C(=O)N(C)C)Cc3nccn3C2)cs1.O=C(O)C(F)(F)F (stereo not given) | 91.86
82 | CCC(NC(=O)c1coc(COc2cccc(F)c2F)n1)C(=O)NC (stereo not given) | -19.24
83 | Cn1cc(N2CCCC(Nc3ccc4c(c3)NC(=O)CC4)C2=O)cn1 (stereo not given) | -4.573
84 | N#Cc1cnn(-c2ccc(C(=O)N(C3CCCCC3)C3CC3)cc2)c1N | 50.38
85 | CCc1cnc(CN2CCCC2c2noc(C3CC3)n2)o1 (stereo not given) | 2.963
86 | CC(C)N(C)Cc1cnc2n1CCN(C(=O)c1cccs1)C2 | 6.203
87 | CCn1cc(N2Cc3nc(N4CCN(C)CC4)ncc3C2=O)cn1 | -2.562
88 | COCCN(C)C[C@@H]1CN(c2cc(C)nc3ccccc23)C[C@@H]1CO | 85.76
89 | CCCN(CCO)C(=O)C1CCC(=O)N(CCc2ccc(Cl)cc2)C1 (stereo not given) | -1.106
90 | NC(=O)C(NC1CCN(CC2CCCCC2)CC1)c1ccccc1 (stereo not given) | -8.499
91 | COc1ccc(-n2ccc(C(=O)NCCN3CCCCCC3)n2)cc1 | 92.28
92 | COc1ccccc1C(=O)NCC(c1cccn1C)N1CCOCC1 (stereo not given) | 102.1
93 | CN(C)Cc1cn2c(n1)CN(C1CCOC1)CC2 (stereo not given) | 93.96
94 | CCn1nc(C)c(CNCCn2cc(C)cn2)c1C | -3.614
95 | Cc1ccc(OCCCNC(=O)NC(C)c2nncn2C)cc1 (stereo not given) | 6.672

Source: ChEMBL document CHEMBL3988442, “University of Dundee, Small-Polar-MMV Screening Library” (2021)
